Screening data as filed in PubChem BioAssay.
RGS12 GoLoco inh = qHTS Assay for Inhibitors of RGS12 GoLoco Motif Activity (Red Fluorophore); Potency, µM (titrated, usually from 61.6 µM), for inactives: at the top dose activity, negative = inhibition, usual class: inhibitors; hit rate 0.44% among 230,000; Gai1:RGS12 GoLoco peptide FP, rhodamine, 10 min; AID 880, 2007; active means well fitted inhibition curve with a large enough effect, not every such curve was filed as active; inactive means no such curve, though single readings can be large or run the other way; further: potency means the concentration at half of the fitted maximal effect; nearly all actives have a fitted effect of over 30% in size
Sfp PPTase inh = qHTS Assay for Inhibitors of Bacillus subtilis Sfp phosphopantetheinyl transferase (PPTase); Biochemical Sfp PPTase activity, qHTS; Potency, µM, for inactives: largest response in the series, negative = inhibition, most hits filed as inhibitors; hit rate 3.5% among 310,000; active means well fitted curve in the direction sought with a large enough effect; inconclusive means small, poorly fitted or top-dose-only effect, or another doubt; inactive means no such curve, though single readings can be large; an effect the other way counts as inactive or inconclusive;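 further: the enzyme is Sfp with the accession as filed and its product quenches rhodamine fluorescence; potency means the concentration at half of the fitted maximal effect; 0% = enzyme reaction without inhibitor and -100% = no enzyme wells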
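Compounds were incubated with enzyme (final 15 nM) for 15 min at room temperature before substrate addition started the reaction. Fluorescence at 525 nm excitation, 598 nm emission was recorded immediately and after 30 minutes.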
Coupling enz = qHTS Assay for Inhibitors of Fructose-1,6-bisphosphate Aldolase from Giardia Lamblia: Coupling assay counterscreen; coupling enzyme system counterscreen, AmpLite Red fluorescence; activity change, negative = inhibition, % at 58.2 µM, hits read low; hit rate 0.67% among 290,000; in the data active means activity change below about -30%
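Activity here indicates interference with the coupling reaction, not aldolase inhibition. Compounds at 57.5 uM final met coupling enzymes for 10 min at RT; substrate and AmpLite Red detection followed, with a 525/598 nm fluorescence read after 20 min.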
ALDH1A1 inh = qHTS Assay for Inhibitors of Aldehyde Dehydrogenase 1 (ALDH1A1); Aldehyde dehydrogenase 1A1 (Homo sapiens), P00352; Purified ALDH1A1, NADH fluorescence, propionaldehyde substrate; Potency, µM (doses to about 75.3 µM), for inactives: top-dose activity, negative = inhibition, usual class: inhibitors; hit rate 7.3% among 220,000;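 further: potency means the concentration at half of the fitted maximal effect; plate controls were no enzyme wells and a reference inhibitor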
NPSR antag = qHTS Assay for Antagonists of the Neuropeptide S Receptor: cAMP Signal Transduction; CHO-NPSR cells, cAMP TR-FRET, antagonist mode; hit rate 1% among 220,000; Potency, µM (top dose mostly 38.3 µM), for inactives: at the top dose activity change, negative = inhibition, usual class: inhibitors; AID 1461, 2008; active means well fitted curve in the direction sought with a large enough effect; inconclusive means small, poorly fitted or top-dose-only effect, or another doubt; inactive means no such curve, though single readings can be large; an effect the other way counts as inactive or inconclusive; further: potency means the concentration at half of the fitted maximal effect; nearly all actives have a fitted effect of over 50% in size
Target sequence (Q6W5P4 whole entry, looked up): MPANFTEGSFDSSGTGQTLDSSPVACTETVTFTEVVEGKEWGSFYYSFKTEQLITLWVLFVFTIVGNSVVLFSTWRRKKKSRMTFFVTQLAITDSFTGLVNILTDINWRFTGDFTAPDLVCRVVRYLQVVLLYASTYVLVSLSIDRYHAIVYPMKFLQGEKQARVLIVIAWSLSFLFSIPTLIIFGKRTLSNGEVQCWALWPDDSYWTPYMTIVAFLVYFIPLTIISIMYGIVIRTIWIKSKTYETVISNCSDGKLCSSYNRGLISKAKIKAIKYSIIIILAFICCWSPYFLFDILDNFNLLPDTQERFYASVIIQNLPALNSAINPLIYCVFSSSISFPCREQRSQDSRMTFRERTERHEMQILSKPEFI
KDM4E inh = qHTS Assay for Inhibitors of Human Jumonji Domain Containing 2E (JMJD2E); Lysine-specific demethylase 4E (Homo sapiens), B2RXH2; JMJD2E catalytic domain, FDH-coupled NADH fluorescence (FDH is formaldehyde dehydrogenase); Potency, µM (series often up to 57.1 µM), inactives show at the top dose activity change, negative = inhibition, usual class: inhibitors; hit rate 1.6% among 230,000;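 further: potency means the concentration at half of the fitted maximal effect; 0% = wells with enzyme and -100% = buffer wells without enzyme; nearly all actives have a fitted effect of over 50% in size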
Target sequence (B2RXH2 1-337 limits assumed): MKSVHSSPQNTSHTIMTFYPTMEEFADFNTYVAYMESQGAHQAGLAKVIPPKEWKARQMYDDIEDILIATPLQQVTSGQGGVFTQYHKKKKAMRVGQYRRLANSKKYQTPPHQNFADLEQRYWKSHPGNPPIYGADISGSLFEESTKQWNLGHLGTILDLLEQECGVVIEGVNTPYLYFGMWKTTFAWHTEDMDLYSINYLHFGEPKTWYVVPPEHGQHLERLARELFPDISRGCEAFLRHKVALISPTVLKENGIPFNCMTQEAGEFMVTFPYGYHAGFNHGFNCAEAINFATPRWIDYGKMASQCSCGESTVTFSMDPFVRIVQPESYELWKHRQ
* hit, by the source's call; ! = not active in a repeat; [ ] = another dose, or the depositor's remark. Rows were chosen to be rich in hits. Some 8.5% of all compounds tested hit in one or more screens of this group. Unless noted, the call rests on the fitted dose curve; in most records, active means well fitted inhibition curve with a large enough effect (not every such curve was filed as active); inconclusive means small, poorly fitted or top-dose-only effect, or another doubt; inactive means no such curve, though single readings can be large or run the other way. Unless noted, on the % scale 0 is the no-effect control and ±100 the full control effect.

Results for COc1ccc(S(=O)(=O)N2CCOCC2)cc1NC(=O)CCc1c[nH]c2ccccc12 ?
RGS12 GoLoco inh: 24.8%; Sfp PPTase inh: 7.0%; Coupling enz: 3.3; ALDH1A1 inh: 14.1µM*; NPSR antag: -2.7%; KDM4E inh: -11.1%

Results for CC1=NOC(=O)/C1=C\c1ccc(-c2ccc(Br)cc2C(=O)O)o1 ?
RGS12 GoLoco inh: -4.9%; Sfp PPTase inh: inconclusive; Coupling enz: 3.9; ALDH1A1 inh: inconclusive; NPSR antag: 16.0%; KDM4E inh: inconclusive

Results for C/C(=N\NC(=O)c1ccc(O)cc1)c1ccc(NC(=O)Cc2ccccc2)cc1 ?
Sfp PPTase inh: 13.1%

What do the screens show for `CC1=CN2C(=N)/C(=C/c3ccco3)C(=O)N=C2S1`?
RGS12 GoLoco inh: 9.3%; Sfp PPTase inh: 0.1%; Coupling enz: -2.7; ALDH1A1 inh: 12.6µM*; NPSR antag: -24.5%; KDM4E inh: -5.4%

How did COc1ccccc1-c1cncnc1Nc1ccccc1 do in these assays?
RGS12 GoLoco inh: -8.3%; Sfp PPTase inh: -1.4%; Coupling enz: 0.0; ALDH1A1 inh: 2.5%

Results for Cc1ccc(C(=O)N2CCCC(c3ccc(Cl)cc3)=N2)cc1 ?
RGS12 GoLoco inh: -2.9%; Sfp PPTase inh: 9.9%; Coupling enz: 0.6; ALDH1A1 inh: 12.6µM*; NPSR antag: -1.0%; KDM4E inh: -8.2%

Results for Cc1ccc(C(=O)c2cc([N+](=O)[O-])ccc2N2CC(C)OC(C)C2)cc1 (configuration not stated) ?
RGS12 GoLoco inh: -6.2%; Sfp PPTase inh: 9.5%; Coupling enz: -0.6; ALDH1A1 inh: inconclusive; NPSR antag: -22.2%; KDM4E inh: 4.8%

Results for COc1ccc(CN2CCNC(=O)C2CC(=O)N(C)Cc2nccs2)cc1OC (configuration not stated) ?
Sfp PPTase inh: -12.6%; Coupling enz: -4.0

How did Cc1ccc(/C=C2/SC(=S)N(C3CCCCC3)C2=O)o1 do in these assays?
Sfp PPTase inh: -27.2%; Coupling enz: -6.2

What do the screens show for `COc1ccccc1N1CCN(C(=O)CSc2nnc3c4ccccc4n(CC(=O)O)c3n2)CC1`?
RGS12 GoLoco inh: 3.1%; Sfp PPTase inh: -20.7%; Coupling enz: 2.6; ALDH1A1 inh: -3.6%; NPSR antag: 15.3%; KDM4E inh: 0.6%

Results for CN(C)CCCCSC(=N)N ?
RGS12 GoLoco inh: 5.5%; Sfp PPTase inh: inconclusive; Coupling enz: 8.7; ALDH1A1 inh: 25.1µM*!; NPSR antag: -11.3%[46.1 µM]; KDM4E inh: -10.1%

What do the screens show for `CCOC(=O)N1CCC(N2C(=O)c3ccc(C(=O)Nc4ccc(OC)cc4)cc3C2=O)CC1`?
Sfp PPTase inh: -12.0%

What do the screens show for `CN(C)c1ccc(-c2cncnc2Nc2ccc(F)cc2)cc1`?
RGS12 GoLoco inh: -26.1%; Sfp PPTase inh: inconclusive; Coupling enz: -21.7; ALDH1A1 inh: inconclusive

How did COc1ccc(CNc2ccnc(-c3ccc(N(C)C)cc3)n2)c(OC)c1 do in these assays?
RGS12 GoLoco inh: -7.9%; Sfp PPTase inh: inconclusive; Coupling enz: -9.9; ALDH1A1 inh: inconclusive

What do the screens show for `Cc1cnc(NC(=O)CCCc2nc3ccccc3s2)s1`?
RGS12 GoLoco inh: -9.9%; Sfp PPTase inh: 39.8µM*; Coupling enz: -0.1; ALDH1A1 inh: -8.1%; NPSR antag: -9.5%[46.1 µM]; KDM4E inh: inconclusive

Results for CCOc1cc(/C=C2\C(=O)N(Cc3ccco3)C(C)=C2C(=O)OC)ccc1O ?
RGS12 GoLoco inh: -28.8%; Sfp PPTase inh: 20µM*; Coupling enz: -13.7; ALDH1A1 inh: 15.8µM*; NPSR antag: -24.6%; KDM4E inh: 4.9%

How did Cc1ccc(C(=O)N2CCCCC2)cc1S(=O)(=O)N1CCCCCC1 do in these assays?
Sfp PPTase inh: 3.4%

How did CCOc1cc(C(=O)N[C@@H](C)C(=O)N2CCC3(CC2)NCCc2[nH]cnc23)cc(OCC)c1OCC do in these assays?
Sfp PPTase inh: -8.0%; Coupling enz: 4.1

Results for Clc1ccc(Cl)c(-c2nn3c(COc4ccccc4)nnc3s2)c1 ?
RGS12 GoLoco inh: 4.6%; Sfp PPTase inh: 14.1µM*; Coupling enz: 7.7; ALDH1A1 inh: 3.55µM*; NPSR antag: -6.7%[46.1 µM]; KDM4E inh: -5.7%

How did S=C1NCCc2ccc(Cl)cc2C1c1ccccc1 (configuration not stated) do in these assays?
RGS12 GoLoco inh: 6.3%; Sfp PPTase inh: 14.4%; Coupling enz: -0.6; ALDH1A1 inh: -6.8%; NPSR antag: -13.9%[46.1 µM]; KDM4E inh: 3.3%

Results for CCCCn1c(SCC(N)=O)nc2ccc(N3CCOCC3)cc2c1=O ?
RGS12 GoLoco inh: -6.1%; Sfp PPTase inh: inconclusive; Coupling enz: -40.3*; ALDH1A1 inh: inconclusive; NPSR antag: -14.2%[46.1 µM]; KDM4E inh: inconclusive

Results for COc1ccc(OC)c(NS(=O)(=O)c2ccc(SC)cc2)c1 ?
RGS12 GoLoco inh: -21.9%; Sfp PPTase inh: 14.2%; Coupling enz: -2.8; ALDH1A1 inh: 17.8µM*; NPSR antag: -4.6%[46.1 µM]; KDM4E inh: 2.4%

How did O=C(O)CSc1nc2ccccc2nc1Cc1ccccc1F do in these assays?
Sfp PPTase inh: 10.7%; Coupling enz: 1.5
